Experimental data: PubChem BioAssay (NCATS)
Inconclusive results are not listed. Active and inactive are the calls of the source. Calls follow the shape of the dose curve; as a rule, active = well fitted inhibition curve with a large enough effect; inconclusive = small, poorly fitted or top-dose-only effect; inactive = flat fitted curve, though single readings scatter.

Assays:
[1] = tested on: CP269; assay: qHTS profiling for inhibitors of Plasmodium falciparum proliferation (AID 504749); also: nearly all actives have a fitted effect of over 60% in size; settings: P. falciparum in erythrocytes, SYBR Green DNA, 72 h; series mostly up to 28.7 µM
Procedure, shortened: (§1)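 In a 72 h erythrocytic culture (37 C, humidified, 5% CO2) at 2.5% hematocrit and 0.3% starting parasitemia, compounds were tested; SYBR Green I in detergent lysis buffer stained parasite DNA overnight.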

[2] = tested on: CP286; assay: as above; settings: P. falciparum in erythrocytes, SYBR Green DNA, 72 h; series mostly up to 28.7 µM
Procedure, shortened: as §1

[3] = tested on: CP291; assay: as above; settings: P. falciparum in erythrocytes, SYBR Green DNA, 72 h; series mostly up to 28.7 µM
Procedure, shortened: as §1

[4] = tested on: CP297; assay: as above; settings: P. falciparum in erythrocytes, SYBR Green DNA, 72 h; series mostly up to 28.7 µM
Procedure, shortened: as §1

[5] = tested on: CP305; assay: as above; settings: P. falciparum in erythrocytes, SYBR Green DNA, 72 h; series mostly up to 28.7 µM
Procedure, shortened: as §1

[6] = tested on: CP315; assay: as above; settings: P. falciparum in erythrocytes, SYBR Green DNA, 72 h; series mostly up to 28.7 µM
Procedure, shortened: as §1

[7] = tested on: CP325; assay: as above; settings: P. falciparum in erythrocytes, SYBR Green DNA, 72 h; series mostly up to 28.7 µM
Procedure, shortened: as §1

[8] = tested on: CP329; assay: as above; settings: P. falciparum in erythrocytes, SYBR Green DNA, 72 h; series mostly up to 28.7 µM
Procedure, shortened: as §1

[9] = tested on: CP335; assay: as above; settings: P. falciparum in erythrocytes, SYBR Green DNA, 72 h; series mostly up to 28.7 µM
Procedure, shortened: as §1

[10] = tested on: DFO2036; assay: as above; settings: P. falciparum in erythrocytes, SYBR Green DNA, 72 h; series mostly up to 28.7 µM
Procedure, shortened: as §1

[11] = tested on: DIV14; assay: as above; settings: P. falciparum in erythrocytes, SYBR Green DNA, 72 h; series mostly up to 28.7 µM
Procedure, shortened: as §1

[12] = tested on: DIV17; assay: as above; settings: P. falciparum in erythrocytes, SYBR Green DNA, 72 h; series mostly up to 28.7 µM
Procedure, shortened: as §1

[13] = tested on: DIV30; assay: as above; settings: P. falciparum in erythrocytes, SYBR Green DNA, 72 h; series mostly up to 28.7 µM
Procedure, shortened: as §1

[14] = tested on: Dd2; assay: as above; settings: P. falciparum in erythrocytes, SYBR Green DNA, 72 h; series mostly up to 28.7 µM
Procedure, shortened: as §1

[15] = tested on: ECU; assay: as above; settings: P. falciparum in erythrocytes, SYBR Green DNA, 72 h; series mostly up to 28.7 µM
Procedure, shortened: as §1

[16] = tested on: FAB9; assay: as above; settings: P. falciparum in erythrocytes, SYBR Green DNA, 72 h; series mostly up to 28.7 µM
Procedure, shortened: as §1

[17] = tested on: GB4; assay: as above; settings: P. falciparum in erythrocytes, SYBR Green DNA, 72 h; series mostly up to 28.7 µM
Procedure, shortened: as §1

[18] = tested on: HB3; assay: as above; settings: P. falciparum in erythrocytes, SYBR Green DNA, 72 h; series mostly up to 28.7 µM
Procedure, shortened: as §1

[19] = tested on: ICS; assay: as above; settings: P. falciparum in erythrocytes, SYBR Green DNA, 72 h; series mostly up to 28.7 µM
Procedure, shortened: as §1

[20] = tested on: JCK; assay: as above; settings: P. falciparum in erythrocytes, SYBR Green DNA, 72 h; series mostly up to 28.7 µM
Procedure, shortened: as §1

[21] = tested on: N140; assay: as above; settings: P. falciparum in erythrocytes, SYBR Green DNA, 72 h; series mostly up to 28.7 µM
Procedure, shortened: as §1

[22] = tested on: P93_24; assay: as above; settings: P. falciparum in erythrocytes, SYBR Green DNA, 72 h; series mostly up to 28.7 µM
Procedure, shortened: as §1

[23] = tested on: P94_40; assay: as above; settings: P. falciparum in erythrocytes, SYBR Green DNA, 72 h; series mostly up to 28.7 µM
Procedure, shortened: as §1

[24] = tested on: PAD; assay: as above; settings: P. falciparum in erythrocytes, SYBR Green DNA, 72 h; series mostly up to 28.7 µM
Procedure, shortened: as §1

[25] = tested on: PC15; assay: as above; settings: P. falciparum in erythrocytes, SYBR Green DNA, 72 h; series mostly up to 28.7 µM
Procedure, shortened: as §1

[26] = tested on: PC26; assay: as above; settings: P. falciparum in erythrocytes, SYBR Green DNA, 72 h; series mostly up to 28.7 µM
Procedure, shortened: as §1

[27] = tested on: PC49; assay: as above; settings: P. falciparum in erythrocytes, SYBR Green DNA, 72 h; series mostly up to 28.7 µM
Procedure, shortened: as §1

[28] = tested on: SC27B; assay: as above; settings: P. falciparum in erythrocytes, SYBR Green DNA, 72 h; series mostly up to 28.7 µM
Procedure, shortened: as §1

[29] = tested on: TAB109; assay: as above; settings: P. falciparum in erythrocytes, SYBR Green DNA, 72 h; series mostly up to 28.7 µM
Procedure, shortened: as §1

[30] = tested on: TAB113; assay: as above; settings: P. falciparum in erythrocytes, SYBR Green DNA, 72 h; series mostly up to 28.7 µM
Procedure, shortened: as §1

[31] = tested on: TAB165; assay: as above; settings: P. falciparum in erythrocytes, SYBR Green DNA, 72 h; series mostly up to 28.7 µM
Procedure, shortened: as §1

[32] = tested on: W2; assay: as above; settings: P. falciparum in erythrocytes, SYBR Green DNA, 72 h; series mostly up to 28.7 µM
Procedure, shortened: as §1

[33] = tested on: astro; assay: Drug repurposing screens with cells derived from glioblastoma tumor samples (AID 1345199); settings: viability, ATP luminescence, 48 h; series mostly up to 45.9 µM; also: nearly all actives have a fitted effect of over 40% in size
Procedure, shortened: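 Primary testing used CD133+ neurospheres from four GBM patients, seven concentrations, 48 h exposure and ATP-based viability; confirmation added three slower-growing patient lines.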

Measured: Potency
Potency is read from the fitted curve at half-maximal effect.

CCCCCCCCCC[N+](C)(C)CCCCCCCCCC
active: [1] 4.78 µM | [2] 2.51 µM | [3] 5.36 µM | [4] 6.75 µM | [5] 5.36 µM | [6] 16.9 µM | [7] 5.36 µM | [8] 6.75 µM | [9] 6.75 µM | [10] 5.01 µM | [11] 3.01 µM | [12] 3.01 µM | [13] 8.49 µM | [14] 8.91 µM | [15] 5.01 µM | [16] 5.01 µM | [17] 3.38 µM | [18] 7.94 µM | [19] 2 µM | [20] 10 µM | [21] 7.08 µM | [22] 5.01 µM | [23] 6.31 µM | [24] 8.91 µM | [25] 3.55 µM | [26] 5.36 µM | [27] 10 µM | [28] 5.01 µM | [29] 6.31 µM | [30] 5.01 µM | [31] 7.08 µM | [32] 1.51 µM | [33] 4.47 µM
